Experiment [1] is described as follows: qHTS profiling for inhibitors of Plasmodium falciparum proliferation (AID 504749).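 Note: 0% = DMSO vehicle and full inhibition = artemisinin control; nearly all actives have a fitted effect of over 60% in size.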 The following applies: P. falciparum in erythrocytes, SYBR Green DNA, 72 h, at 28.7 µM (top of the series). In short, it runs like this: (§1)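 SYBR Green fluorescence (ex 485 nm, em 535 nm) reports parasite DNA after 72 h compound exposure of infected red cells at 0.3% parasitemia, 2.5% hematocrit; signal normalized to 0.29 uM artemisinin and vehicle wells.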
In general terms: Quantitative high-throughput screening tests each substance at several concentrations.

For a further experiment, the system named is 3D7. The experiment is described as above. To be noted: P. falciparum in erythrocytes, SYBR Green DNA, 72 h; series mostly up to 28.7 µM. In short, it runs like this:
as §1

The next experiment relates to 7G8. The description is as above. To be noted: P. falciparum in erythrocytes, SYBR Green DNA, 72 h; series mostly up to 28.7 µM. In short, it runs like this:
as §1

For the next experiment, the system named is AA1029. Described as above. The following applies: P. falciparum in erythrocytes, SYBR Green DNA, 72 h; series mostly up to 28.7 µM. In short, it runs like this:
as §1

In another experiment the test system is AS120. The description is as above. To be noted: P. falciparum in erythrocytes, SYBR Green DNA, 72 h; series mostly up to 28.7 µM. In short, it runs like this:
as §1

For a further experiment, the system named is ATS189. The description is as above. To be noted: P. falciparum in erythrocytes, SYBR Green DNA, 72 h; series mostly up to 28.7 µM. An outline of the steps: as §1
A further experiment relates to ATS95. The experiment is described as above. The following applies: P. falciparum in erythrocytes, SYBR Green DNA, 72 h; series mostly up to 28.7 µM. In short, it runs like this: as §1
The subject of the next experiment is C2A. The experiment is described as above. To be noted: P. falciparum in erythrocytes, SYBR Green DNA, 72 h; series mostly up to 28.7 µM. An outline of the steps:
as §1

Another experiment relates to CP185. The description is as above. The following applies: P. falciparum in erythrocytes, SYBR Green DNA, 72 h; series mostly up to 28.7 µM. An outline of the steps:
as §1

The test system of the next experiment is CP191. The experiment is described as above. The following applies: P. falciparum in erythrocytes, SYBR Green DNA, 72 h; series mostly up to 28.7 µM. An outline of the steps:
as §1

A further experiment relates to CP192. Described as above. The following applies: P. falciparum in erythrocytes, SYBR Green DNA, 72 h; series mostly up to 28.7 µM. In short, it runs like this:
as §1

Another experiment concerns CP194. The description is as above. The following applies: P. falciparum in erythrocytes, SYBR Green DNA, 72 h; series mostly up to 28.7 µM. An outline of the steps: as §1
A further experiment concerns CP201. The description is as above. The following applies: P. falciparum in erythrocytes, SYBR Green DNA, 72 h; series mostly up to 28.7 µM. In short, it runs like this:
as §1

Experiment [2] is described as follows: qHTS drug screen for cell cycle checkpoint inhibitors in PARPi-resistant BRCA-mutant ovarian cancer cell lines. (AID 1963452; calls by dose curve; note: potency is the fitted concentration of half-maximal effect). To be noted: PEO1/OlaR viability, CellTiter-Glo luminescence, 96 h; for Z-AUC: stronger effect = lower value. An outline of the steps:
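PEO1, PEO4 and PEO1/OlaR ovarian cancer cells, 600 per well, exposed 96 h at 37C to a dilution series. Viability read by CellTiter-Glo luminescence, normalized to DMSO and empty wells; activity summarized as Z-AUC.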

For a further experiment, the system named is CP203. Kind of experiment: qHTS profiling for inhibitors of Plasmodium falciparum proliferation (AID 504749).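 Note: 0% = DMSO vehicle and full inhibition = artemisinin control; nearly all actives have a fitted effect of over 60% in size.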 To be noted: P. falciparum in erythrocytes, SYBR Green DNA, 72 h; series mostly up to 28.7 µM. In short, it runs like this: as §1
A further experiment deals with CP211. Described as above. The following applies: P. falciparum in erythrocytes, SYBR Green DNA, 72 h; series mostly up to 28.7 µM. In short, it runs like this:
as §1

[3] abbreviates: measured here: PEO1 parental Z-AUC.

Results on 14 compounds are retold here after PubChem BioAssay (NCATS).

Inconclusive results are not listed. Calls of active or inactive are those of the source. Unless noted, calls come from the whole dose curve; as a rule, active = well fitted inhibition curve with a large enough effect; inconclusive = small, poorly fitted or top-dose-only effect; inactive = flat fitted curve, though single readings scatter.

Take `CCCCCCC(O)C/C=C/CCCCCCCC(=O)O` (configuration not stated): the activity, negative = inhibition in experiment [1] (parasite line A) is -1.16% (inactive); in experiment [1] (parasite line B), 3.04% (inactive). Besides, the Potency entry in the experiment with 3D7, in the experiment with 7G8, in the experiment with AA1029, in the experiment with AS120, in the experiment with ATS189 and in the experiment with ATS95 was “inactive” throughout. For the same compound, the Potency result in the experiment on C2A, in the experiment on CP185, with CP191, with CP192, in the experiment on CP194 and in the experiment with CP201 was “inactive” each time.

For `COc1cc2c(Nc3ccc(Cl)c(Cl)c3F)ncnc2cc1OCC1C[C@@H]2CN(C)C[C@@H]2C1` (some centres not stated), the values for the Z-AUC in experiment [2], in experiment [2] (setting [3]) and in [2] (measured here: PEO4 Z-AUC) were -0.294 (inactive), -0.529 and -0.609, respectively.

As for `CCCCCC(CC)COC(=O)CC(C(=O)OCC(CC)CCCC)S(=O)(=O)O` (configuration not stated), the activity, negative = inhibition was 7.28% (inactive) in [1] (parasite line A) and 3.54% (inactive) in experiment [1] (parasite line B). In addition, the Potency entry with 3D7, in the experiment on 7G8, in the experiment on AA1029, in the experiment with AS120, with ATS189 and in the experiment with ATS95 was “inactive” in each case. Moreover, the Potency result with C2A, in the experiment with CP185 and with CP191 was “inactive” throughout.

As to `CCCCC(C)(O)C/C=C/[C@H]1[C@H](O)CC(=O)[C@@H]1CCCCCCC(=O)OC` (some centres not stated), the activity, negative = inhibition is 0.758% (inactive) in [1] (parasite line A) and 3.16% (inactive) in experiment [1] (parasite line B). In addition, the Potency entry in the experiment on 3D7, with 7G8, with AA1029, in the experiment with AS120, with ATS189 and in the experiment on ATS95 was “inactive” each time. Further, the Potency result in the experiment on C2A, in the experiment with CP185, in the experiment with CP191, in the experiment with CP192, in the experiment on CP194 and in the experiment on CP201 was “inactive” in each case. Besides, the Potency result with CP203 and in the experiment with CP211 was “inactive” in each case.

Turning to `COc1ncc(-c2ccc3c(Nc4cc(Oc5cc(F)cc(F)c5)cc(C(=O)O)c4)c(S(=O)(=O)NC4CC4)cnc3c2)c(OC)n1`, the values for the Z-AUC in [2], in [2] (setting [3]) and in experiment [2] (measured here: PEO4 Z-AUC) were -0.517 (inactive), -0.369 and -0.317, respectively.

Take `CN=C(NC#N)Nc1ccc(C2=NNC(=O)C[C@@H]2C)cc1`: the activity, negative = inhibition in [1] (parasite line A) was 13.8% (inactive); in experiment [1] (parasite line B), 8.03% (inactive). Moreover, the Potency entry in the experiment on 3D7, in the experiment on 7G8, with AA1029, in the experiment with AS120, with ATS189 and in the experiment on ATS95 was “inactive” throughout. For the same compound, the Potency result with C2A, with CP185 and in the experiment on CP191 was “inactive” throughout.

Turning to `CC(C)(O)CNc1nc(Nc2ccnc(C(F)(F)F)c2)nc(-c2cccc(C(F)(F)F)n2)n1`, the Z-AUC in experiment [2] is 0.352 (inactive); in experiment [2] (setting [3]), 0.62; in experiment [2] (measured here: PEO4 Z-AUC), 0.79.

On to `CCCOc1ccn2c(C(C)=O)cc(-c3ccccc3S(C)(=O)=O)c2c1`, for which the figures for the Z-AUC in experiment [2], in experiment [2] (setting [3]) and in experiment [2] (measured here: PEO4 Z-AUC) were 2.02 (inactive), 1.76 and 1.78, respectively.

Take `CCC(=O)NS(=O)(=O)c1ccc(-c2c(-c3ccccc3)noc2C)cc1`: the Z-AUC was -0.948 (inactive) in [2], -1.08 in experiment [2] (setting [3]) and -1.33 in experiment [2] (measured here: PEO4 Z-AUC).

Take `NS(=O)(=O)OC[C@@H]1C[C@@H](n2ccc3c(N[C@H]4CCc5ccccc54)ncnc32)C[C@@H]1O`: the Potency in [2] was 347 nM (active). Also, the Z-AUC was -1.6 in [2] (setting [3]) and -1.88 in [2] (measured here: PEO4 Z-AUC).

As to `Cc1nn(C)c2c1C(c1ccc(C(F)(F)F)cc1)C(C#N)=C(N)O2` (configuration not stated), the Z-AUC in experiment [2] is 0.183 (inactive); in [2] (setting [3]), 1.31; in [2] (measured here: PEO4 Z-AUC) it was 1.26.

In the case of `CNc1nc(Nc2cnn([C@H]3CCN(C4COC4)C[C@@H]3F)c2Cl)ncc1C(F)(F)F`, the Z-AUC in [2] is -0.479 (inactive); in experiment [2] (setting [3]) it was -0.0727; in experiment [2] (measured here: PEO4 Z-AUC) it was 0.0395.

Consider `CN1CC[C@@H](NC(=O)Nc2ccc(C#N)cc2)C[C@@H]1c1nc2ccccc2[nH]1`, for which the Z-AUC in experiment [2] was -0.312 (inactive); in experiment [2] (setting [3]), 0.0879; in [2] (measured here: PEO4 Z-AUC) it was -1.25.

With `CCOc1cc2ncc(C#N)c(Nc3ccc(OCc4ccccn4)c(Cl)c3)c2cc1NC(=O)/C=C/CN(C)C`, the Z-AUC in experiment [2] was 0.57 (inactive); in experiment [2] (setting [3]), 0.366; in [2] (measured here: PEO4 Z-AUC), -0.0482.
